What all share (assay): DAPPL (digital affinity profiling via proximity ligation, sequencing); 10 mM Tris-HCl pH 7.5, 50 mM NaCl, 1 mM DTT, 4% glycerol, room temperature, 30 min; GST-TFs on glutathione beads, 16-mer random dsDNA library, 0.1% formaldehyde crosslink after washing; high values mean tight binding
Test [1] has as its target T1, FLI1 (Homo sapiens, UniProt Q01543 1-452).
T1 sequence: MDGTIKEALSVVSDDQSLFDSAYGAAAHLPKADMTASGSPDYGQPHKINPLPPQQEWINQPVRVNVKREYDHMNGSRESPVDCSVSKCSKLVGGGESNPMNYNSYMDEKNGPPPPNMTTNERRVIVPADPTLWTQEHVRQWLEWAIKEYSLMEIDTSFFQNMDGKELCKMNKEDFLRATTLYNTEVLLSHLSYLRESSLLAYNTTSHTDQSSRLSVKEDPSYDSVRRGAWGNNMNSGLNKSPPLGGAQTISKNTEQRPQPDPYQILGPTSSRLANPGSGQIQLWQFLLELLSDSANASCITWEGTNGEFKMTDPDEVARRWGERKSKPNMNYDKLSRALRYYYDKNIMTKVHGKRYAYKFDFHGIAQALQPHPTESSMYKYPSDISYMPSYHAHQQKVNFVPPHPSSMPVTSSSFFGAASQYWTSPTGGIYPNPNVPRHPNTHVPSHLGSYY
The following applies: protein: recombinant; tags: N-terminal GST; dsDNA, one strand shown. In a few lines:
(§1)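 Pools of DNA-barcoded human transcription factors, expressed in yeast as GST fusions on glutathione beads and combined with a tag-only sample, were incubated with 200 nmole of a 16-mer random double-stranded DNA library. Incubation took 30 min at room temperature in Tris/NaCl/DTT/glycerol buffer and was followed by washing, 0.1% formaldehyde crosslinking, proximity ligation (BsaI/T4 ligase, 1 h, 37 °C), PCR amplification and sequencing on an Illumina NextSeq500. Binding signal is the ratio of a hexamer's read frequency for a factor to its frequency for the tag-only sample.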

Test [2] deals with T2, ELK1 (Homo sapiens, UniProt P19419 1-428).
T2 sequence: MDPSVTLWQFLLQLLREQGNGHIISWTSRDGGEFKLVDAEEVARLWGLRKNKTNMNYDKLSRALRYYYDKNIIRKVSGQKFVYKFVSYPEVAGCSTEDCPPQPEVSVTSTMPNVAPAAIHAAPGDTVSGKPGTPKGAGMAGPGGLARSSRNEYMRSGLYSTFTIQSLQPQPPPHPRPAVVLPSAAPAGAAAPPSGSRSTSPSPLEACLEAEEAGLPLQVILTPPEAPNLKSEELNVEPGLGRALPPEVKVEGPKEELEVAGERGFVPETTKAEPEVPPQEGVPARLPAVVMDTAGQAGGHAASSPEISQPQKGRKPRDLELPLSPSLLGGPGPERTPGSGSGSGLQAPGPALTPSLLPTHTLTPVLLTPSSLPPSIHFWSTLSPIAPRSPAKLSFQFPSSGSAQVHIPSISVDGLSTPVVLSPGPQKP
Particulars: protein: recombinant; tags: N-terminal GST; dsDNA, one strand shown. In a few lines: as §1

Test [3] addresses T3, GABPA (Homo sapiens, UniProt Q06546 1-454).
T3 sequence: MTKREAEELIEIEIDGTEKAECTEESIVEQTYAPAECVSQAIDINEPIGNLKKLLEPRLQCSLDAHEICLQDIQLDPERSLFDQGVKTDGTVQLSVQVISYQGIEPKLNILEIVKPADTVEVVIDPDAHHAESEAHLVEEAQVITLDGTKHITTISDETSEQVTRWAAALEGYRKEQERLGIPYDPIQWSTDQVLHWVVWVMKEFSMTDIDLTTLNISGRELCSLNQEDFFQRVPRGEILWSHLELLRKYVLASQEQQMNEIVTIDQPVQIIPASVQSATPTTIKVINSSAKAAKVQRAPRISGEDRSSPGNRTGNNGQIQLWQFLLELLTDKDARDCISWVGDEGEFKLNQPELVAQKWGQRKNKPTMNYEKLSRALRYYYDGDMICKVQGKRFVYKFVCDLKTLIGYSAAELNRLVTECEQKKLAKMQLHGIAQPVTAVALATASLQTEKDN
Particulars: protein: recombinant; tags: N-terminal GST; dsDNA, one strand shown. In a few lines:
as §1

Test [4] addresses T4, ERG (Homo sapiens, UniProt P11308 1-479).
T4 sequence: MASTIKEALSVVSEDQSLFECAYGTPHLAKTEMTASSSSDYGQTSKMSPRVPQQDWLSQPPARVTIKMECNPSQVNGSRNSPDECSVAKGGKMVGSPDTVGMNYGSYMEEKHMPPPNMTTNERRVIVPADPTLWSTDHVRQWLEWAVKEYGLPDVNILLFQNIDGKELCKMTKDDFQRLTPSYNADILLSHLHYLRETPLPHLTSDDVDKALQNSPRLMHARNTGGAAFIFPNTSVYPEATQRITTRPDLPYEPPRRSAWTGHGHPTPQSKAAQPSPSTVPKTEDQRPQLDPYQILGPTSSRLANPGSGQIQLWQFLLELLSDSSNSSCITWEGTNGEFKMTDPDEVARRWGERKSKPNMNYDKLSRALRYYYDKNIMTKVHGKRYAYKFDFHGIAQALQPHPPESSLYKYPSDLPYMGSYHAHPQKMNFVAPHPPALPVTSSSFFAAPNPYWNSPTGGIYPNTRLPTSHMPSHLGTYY
The following applies: protein: recombinant; tags: N-terminal GST; dsDNA, one strand shown. A digest of the protocol: as §1

Test [5] has as its target ELF1 (Homo sapiens, UniProt P32519 1-619). The following applies: protein: recombinant; tags: N-terminal GST; dsDNA, one strand shown. A digest of the protocol:
as §1

The target of test [6] is T5, EHF (Homo sapiens, UniProt Q9NZC4 1-300).
T5 sequence: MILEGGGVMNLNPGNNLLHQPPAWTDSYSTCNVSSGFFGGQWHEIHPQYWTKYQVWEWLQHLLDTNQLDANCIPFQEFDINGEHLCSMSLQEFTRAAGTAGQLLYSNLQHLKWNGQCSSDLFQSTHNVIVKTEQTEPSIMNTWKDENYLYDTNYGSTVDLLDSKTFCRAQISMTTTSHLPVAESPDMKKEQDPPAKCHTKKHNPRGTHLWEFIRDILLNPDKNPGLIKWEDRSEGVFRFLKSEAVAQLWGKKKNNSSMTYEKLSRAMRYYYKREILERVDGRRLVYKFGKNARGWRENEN
Particulars: protein: recombinant; tags: N-terminal GST; dsDNA, one strand shown. A digest of the protocol:
as §1

In test [7] the target is SPI1 (Homo sapiens, UniProt P17947 1-270). Particulars: protein: recombinant; tags: N-terminal GST; dsDNA, one strand shown. A digest of the protocol:
as §1

Test [8] deals with SPIB (Homo sapiens, UniProt Q01892 1-262). The following applies: protein: recombinant; tags: N-terminal GST; dsDNA, one strand shown. A digest of the protocol:
as §1

Test [9] has as its target T6, ELK3 (Homo sapiens, UniProt P41970 1-407).
T6 sequence: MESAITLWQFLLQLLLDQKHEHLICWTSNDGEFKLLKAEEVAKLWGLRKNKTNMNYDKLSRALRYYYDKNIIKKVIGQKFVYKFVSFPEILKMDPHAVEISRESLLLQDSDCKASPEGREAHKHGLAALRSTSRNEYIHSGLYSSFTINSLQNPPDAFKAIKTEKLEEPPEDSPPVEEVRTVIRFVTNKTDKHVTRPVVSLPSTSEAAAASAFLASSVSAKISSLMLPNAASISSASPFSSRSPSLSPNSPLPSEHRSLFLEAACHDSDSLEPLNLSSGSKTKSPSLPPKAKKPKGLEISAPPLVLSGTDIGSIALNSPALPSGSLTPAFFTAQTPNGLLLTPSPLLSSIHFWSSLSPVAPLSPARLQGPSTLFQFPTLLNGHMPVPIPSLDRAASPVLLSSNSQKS
Particulars: protein: recombinant; tags: N-terminal GST; dsDNA, one strand shown. A digest of the protocol: as §1

For test [10], the target named is T7, FEV (Homo sapiens, UniProt Q99581 1-238).
T7 sequence: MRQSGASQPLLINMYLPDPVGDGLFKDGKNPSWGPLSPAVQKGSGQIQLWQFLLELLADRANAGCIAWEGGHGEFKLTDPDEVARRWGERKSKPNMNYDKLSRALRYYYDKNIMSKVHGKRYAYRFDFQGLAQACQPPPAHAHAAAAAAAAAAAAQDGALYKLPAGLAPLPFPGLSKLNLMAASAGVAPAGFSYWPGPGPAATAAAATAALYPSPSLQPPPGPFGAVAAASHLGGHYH
Particulars: protein: recombinant; tags: N-terminal GST; dsDNA, one strand shown. A digest of the protocol:
as §1

Test [11] concerns the target ETV5 (Homo sapiens, UniProt P41161 1-510). The following applies: protein: recombinant; tags: N-terminal GST; dsDNA, one strand shown. In a few lines:
as §1

Test [12] addresses HSF1 (Homo sapiens, UniProt Q00613 1-529). Particulars: protein: recombinant; tags: N-terminal GST; chain copies: 3; dsDNA, one strand shown. A digest of the protocol: as §1
The target in test [13] is T8, SPIC (Homo sapiens, UniProt Q8N5J4 1-248).
T8 sequence: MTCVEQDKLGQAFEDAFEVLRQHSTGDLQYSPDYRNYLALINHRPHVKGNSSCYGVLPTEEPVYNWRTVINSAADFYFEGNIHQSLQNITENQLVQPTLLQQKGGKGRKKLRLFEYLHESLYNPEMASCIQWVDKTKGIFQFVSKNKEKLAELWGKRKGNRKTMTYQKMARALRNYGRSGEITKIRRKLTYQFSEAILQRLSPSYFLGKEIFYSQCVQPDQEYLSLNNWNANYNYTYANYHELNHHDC
The following applies: protein: recombinant; tags: N-terminal GST; dsDNA, one strand shown. A digest of the protocol: as §1

The target in test [14] is ELF4 (Homo sapiens, UniProt Q99607 1-663). Particulars: protein: recombinant; tags: N-terminal GST; dsDNA, one strand shown. A digest of the protocol:
as §1

The target in test [15] is T9, ELK4 (Homo sapiens, UniProt P28324-2 1-405).
T9 sequence: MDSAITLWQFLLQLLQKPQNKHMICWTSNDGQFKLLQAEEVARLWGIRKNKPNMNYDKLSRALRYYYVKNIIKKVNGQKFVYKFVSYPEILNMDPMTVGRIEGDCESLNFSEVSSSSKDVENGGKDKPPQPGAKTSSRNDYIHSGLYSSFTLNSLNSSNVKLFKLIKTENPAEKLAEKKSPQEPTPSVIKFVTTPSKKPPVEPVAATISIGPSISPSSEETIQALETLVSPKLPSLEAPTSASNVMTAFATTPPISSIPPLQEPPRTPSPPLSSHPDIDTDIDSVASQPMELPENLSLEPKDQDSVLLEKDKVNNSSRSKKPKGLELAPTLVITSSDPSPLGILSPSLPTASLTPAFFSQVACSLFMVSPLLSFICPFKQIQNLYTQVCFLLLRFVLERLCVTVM
The following applies: protein: recombinant; tags: N-terminal GST; dsDNA, one strand shown. In a few lines:
as §1

Test [16] has as its target T10, ETV2 (Homo sapiens, UniProt O00321 1-342).
T10 sequence: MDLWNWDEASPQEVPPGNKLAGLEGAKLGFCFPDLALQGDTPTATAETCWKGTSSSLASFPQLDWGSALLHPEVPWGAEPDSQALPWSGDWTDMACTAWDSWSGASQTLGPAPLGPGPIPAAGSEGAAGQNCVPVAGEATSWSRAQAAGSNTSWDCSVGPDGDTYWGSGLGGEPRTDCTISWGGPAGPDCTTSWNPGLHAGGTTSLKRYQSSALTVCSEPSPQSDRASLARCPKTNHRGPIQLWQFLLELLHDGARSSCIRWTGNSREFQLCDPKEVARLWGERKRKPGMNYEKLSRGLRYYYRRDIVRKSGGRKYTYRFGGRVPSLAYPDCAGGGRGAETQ
The following applies: protein: recombinant; tags: N-terminal GST; dsDNA, one strand shown. A digest of the protocol:
as §1

Test [17] deals with T11, ELF3 (Homo sapiens, UniProt P78545 1-371).
T11 sequence: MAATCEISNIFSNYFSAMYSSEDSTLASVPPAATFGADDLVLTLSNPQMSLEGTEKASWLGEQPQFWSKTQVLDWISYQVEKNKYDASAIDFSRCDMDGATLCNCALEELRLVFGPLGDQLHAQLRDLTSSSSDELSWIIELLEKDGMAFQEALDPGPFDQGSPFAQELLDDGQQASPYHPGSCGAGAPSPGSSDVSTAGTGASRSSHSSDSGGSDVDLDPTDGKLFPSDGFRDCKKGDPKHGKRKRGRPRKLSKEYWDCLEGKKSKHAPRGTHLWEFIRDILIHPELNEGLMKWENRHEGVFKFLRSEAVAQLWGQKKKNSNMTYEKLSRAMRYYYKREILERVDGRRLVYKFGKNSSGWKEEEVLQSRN
The following applies: protein: recombinant; tags: N-terminal GST; dsDNA, one strand shown. A digest of the protocol: as §1

Test [18] addresses CRX (Homo sapiens, UniProt O43186 1-299). Particulars: protein: recombinant; tags: N-terminal GST; dsDNA, one strand shown. A digest of the protocol:
as §1

Test [19] has as its target ETV1 (Homo sapiens, UniProt P50549 1-477). The following applies: protein: recombinant; tags: N-terminal GST; dsDNA, one strand shown. In a few lines:
as §1

Chain of ELF4 (Q99607 whole entry): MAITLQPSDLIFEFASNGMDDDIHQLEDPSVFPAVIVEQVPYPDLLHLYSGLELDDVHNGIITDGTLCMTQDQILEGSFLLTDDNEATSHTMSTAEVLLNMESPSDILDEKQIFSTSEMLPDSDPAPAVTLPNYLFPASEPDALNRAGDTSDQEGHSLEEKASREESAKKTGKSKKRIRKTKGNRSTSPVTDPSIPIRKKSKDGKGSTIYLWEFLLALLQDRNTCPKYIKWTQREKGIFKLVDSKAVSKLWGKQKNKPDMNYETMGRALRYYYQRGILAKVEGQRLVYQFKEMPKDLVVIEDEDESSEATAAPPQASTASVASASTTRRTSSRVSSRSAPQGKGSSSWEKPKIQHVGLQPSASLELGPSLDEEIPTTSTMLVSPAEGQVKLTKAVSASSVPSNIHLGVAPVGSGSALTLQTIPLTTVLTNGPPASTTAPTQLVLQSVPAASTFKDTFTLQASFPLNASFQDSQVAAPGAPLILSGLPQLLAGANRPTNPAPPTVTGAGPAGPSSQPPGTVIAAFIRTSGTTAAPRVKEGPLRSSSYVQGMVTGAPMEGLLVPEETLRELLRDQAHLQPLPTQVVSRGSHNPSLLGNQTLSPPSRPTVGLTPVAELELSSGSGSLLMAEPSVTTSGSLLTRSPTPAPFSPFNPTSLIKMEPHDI
Chain of HSF1 (Q00613 whole entry): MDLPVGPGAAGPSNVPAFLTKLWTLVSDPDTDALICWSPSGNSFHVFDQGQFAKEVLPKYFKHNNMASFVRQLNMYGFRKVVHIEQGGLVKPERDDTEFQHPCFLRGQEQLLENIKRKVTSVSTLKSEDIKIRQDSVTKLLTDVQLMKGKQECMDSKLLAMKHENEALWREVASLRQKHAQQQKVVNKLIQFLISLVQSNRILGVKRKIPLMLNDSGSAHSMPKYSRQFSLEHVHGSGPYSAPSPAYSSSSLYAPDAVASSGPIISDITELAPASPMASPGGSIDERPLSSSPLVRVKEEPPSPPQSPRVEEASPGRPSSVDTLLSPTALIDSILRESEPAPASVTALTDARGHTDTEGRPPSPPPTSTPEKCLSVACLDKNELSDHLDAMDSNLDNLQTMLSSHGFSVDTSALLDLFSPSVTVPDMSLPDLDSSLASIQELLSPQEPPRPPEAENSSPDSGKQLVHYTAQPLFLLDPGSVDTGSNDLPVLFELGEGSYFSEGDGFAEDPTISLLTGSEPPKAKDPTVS
Chain of SPIB (Q01892 whole entry): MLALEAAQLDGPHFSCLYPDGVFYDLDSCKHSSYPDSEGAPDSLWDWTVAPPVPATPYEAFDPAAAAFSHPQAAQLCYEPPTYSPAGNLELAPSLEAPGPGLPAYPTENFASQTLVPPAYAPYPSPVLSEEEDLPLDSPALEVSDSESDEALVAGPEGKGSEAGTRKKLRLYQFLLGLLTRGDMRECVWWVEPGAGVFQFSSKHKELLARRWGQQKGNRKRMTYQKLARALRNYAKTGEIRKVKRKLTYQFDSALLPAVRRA
Chain of ELF1 (P32519 whole entry): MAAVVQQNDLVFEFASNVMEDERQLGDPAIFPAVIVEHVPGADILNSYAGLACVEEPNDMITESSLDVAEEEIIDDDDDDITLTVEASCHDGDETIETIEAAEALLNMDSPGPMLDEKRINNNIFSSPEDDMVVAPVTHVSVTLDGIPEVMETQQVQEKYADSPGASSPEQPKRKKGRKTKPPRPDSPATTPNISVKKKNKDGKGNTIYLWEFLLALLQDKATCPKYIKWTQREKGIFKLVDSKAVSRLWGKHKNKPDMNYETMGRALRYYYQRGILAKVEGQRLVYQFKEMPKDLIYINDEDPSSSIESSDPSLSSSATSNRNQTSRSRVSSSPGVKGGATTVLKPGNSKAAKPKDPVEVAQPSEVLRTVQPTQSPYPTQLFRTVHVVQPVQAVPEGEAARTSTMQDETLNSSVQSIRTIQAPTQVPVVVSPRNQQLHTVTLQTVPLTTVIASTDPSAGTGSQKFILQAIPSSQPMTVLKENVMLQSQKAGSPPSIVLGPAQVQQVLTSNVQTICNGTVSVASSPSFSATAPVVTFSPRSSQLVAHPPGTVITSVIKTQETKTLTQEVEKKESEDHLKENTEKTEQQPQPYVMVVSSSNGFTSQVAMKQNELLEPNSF
Chain of ETV1 (P50549 whole entry): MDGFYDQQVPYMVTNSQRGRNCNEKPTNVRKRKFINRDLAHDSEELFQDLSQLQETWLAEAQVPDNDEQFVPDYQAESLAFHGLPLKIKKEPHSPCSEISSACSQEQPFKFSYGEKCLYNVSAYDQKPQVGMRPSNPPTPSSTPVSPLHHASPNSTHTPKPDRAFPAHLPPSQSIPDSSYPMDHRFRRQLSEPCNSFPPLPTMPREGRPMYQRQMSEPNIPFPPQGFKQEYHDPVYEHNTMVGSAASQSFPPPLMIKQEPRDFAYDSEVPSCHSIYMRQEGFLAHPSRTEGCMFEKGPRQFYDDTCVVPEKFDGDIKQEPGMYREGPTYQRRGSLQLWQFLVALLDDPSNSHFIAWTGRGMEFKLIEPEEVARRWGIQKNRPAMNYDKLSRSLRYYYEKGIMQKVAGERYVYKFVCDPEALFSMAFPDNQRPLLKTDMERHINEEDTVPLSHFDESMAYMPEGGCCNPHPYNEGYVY
Chain of CRX (O43186 whole entry): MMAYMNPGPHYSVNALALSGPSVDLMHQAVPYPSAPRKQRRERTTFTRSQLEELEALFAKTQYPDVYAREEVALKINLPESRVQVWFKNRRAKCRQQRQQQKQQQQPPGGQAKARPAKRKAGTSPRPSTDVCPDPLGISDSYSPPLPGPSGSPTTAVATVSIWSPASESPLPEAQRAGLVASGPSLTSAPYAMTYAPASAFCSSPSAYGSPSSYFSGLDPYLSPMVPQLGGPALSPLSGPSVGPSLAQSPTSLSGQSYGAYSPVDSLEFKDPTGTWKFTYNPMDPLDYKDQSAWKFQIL
Chain of ETV5 (P41161 whole entry): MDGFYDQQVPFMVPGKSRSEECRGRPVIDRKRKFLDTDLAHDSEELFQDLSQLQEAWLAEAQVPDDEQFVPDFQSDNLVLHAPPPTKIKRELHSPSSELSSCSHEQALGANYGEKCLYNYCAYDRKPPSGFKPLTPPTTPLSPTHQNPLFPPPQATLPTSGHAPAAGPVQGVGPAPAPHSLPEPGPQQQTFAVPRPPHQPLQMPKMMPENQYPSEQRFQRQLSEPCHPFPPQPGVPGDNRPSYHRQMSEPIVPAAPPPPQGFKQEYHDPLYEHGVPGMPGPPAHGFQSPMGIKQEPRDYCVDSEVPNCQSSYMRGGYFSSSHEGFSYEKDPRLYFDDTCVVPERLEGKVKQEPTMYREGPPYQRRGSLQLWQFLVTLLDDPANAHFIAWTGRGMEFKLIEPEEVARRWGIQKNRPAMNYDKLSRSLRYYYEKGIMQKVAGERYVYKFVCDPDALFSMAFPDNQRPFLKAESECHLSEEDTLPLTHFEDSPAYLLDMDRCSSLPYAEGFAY

Consider GATCCC, for which the binding signal in [1] was 1.16 fold enrichment (6-mer frequency, TF over GST control); in [2], 1.16 fold enrichment (6-mer frequency, TF over GST control); in [3], 1.15 fold enrichment (6-mer frequency, TF over GST control); in [4] it was 1.23 fold enrichment (6-mer frequency, TF over GST control); in [5] it was 1.27 fold enrichment (6-mer frequency, TF over GST control); in [6] it was 1.17 fold enrichment (6-mer frequency, TF over GST control). Moreover, the binding signal in [7] was 1.11 fold enrichment (6-mer frequency, TF over GST control); in test [8], 1.17 fold enrichment (6-mer frequency, TF over GST control); in test [9], 1.14 fold enrichment (6-mer frequency, TF over GST control); in test [10] it was 1.18 fold enrichment (6-mer frequency, TF over GST control); in test [11] it was 1.13 fold enrichment (6-mer frequency, TF over GST control); in test [12], 1.22 fold enrichment (6-mer frequency, TF over GST control). The binding signal in [13] is 1.22 fold enrichment (6-mer frequency, TF over GST control); in [14] it was 1.26 fold enrichment (6-mer frequency, TF over GST control); in test [15], 1.2 fold enrichment (6-mer frequency, TF over GST control); in test [16], 1.23 fold enrichment (6-mer frequency, TF over GST control); in test [17] it was 1.18 fold enrichment (6-mer frequency, TF over GST control); in test [18], 1.32 fold enrichment (6-mer frequency, TF over GST control). For the same sequence, in test [19], the binding signal is 1.22 fold enrichment (6-mer frequency, TF over GST control).

The values above are taken from publication PMC7862700, “An all-to-all approach to the identification of sequence-specific readers for epigenetic DNA modifications on cytosine”.
